Measurements published in PubChem BioAssay (NCI).
Compounds without any hit were thinned out: in the full panel of roughly 79,000, 15% have a hit. Values without a mark were called inactive. Activity calls are given as the source filed them. Cut-off read from the data, not from the text of the source: active = growth inhibition above about 70%; inactive = the rest.

Key:
[1] = NCI Yeast Anticancer Drug Screen. Data for the rad50 strain (AID 155);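 note: 0% = growth of vehicle-only cultures of the same strain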; conditions: S. cerevisiae rad50 strain growth inhibition; at 50.0 µM; stronger effect = higher value
In short: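 Relative growth inhibition (compound vs vehicle) was measured in yeast with a defined repair-gene alteration.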

[2] = NCI Yeast Anticancer Drug Screen. Data for the mec2-1 strain (AID 157); conditions: S. cerevisiae mec2-1 strain, at 50.0 µM, stronger effect = higher value
In short: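 Vehicle-treated cultures served as reference for growth inhibition of compound-exposed mec2-1 yeast.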

[3] = NCI Yeast Anticancer Drug Screen. Data for the sgs1 mgt1 strain (AID 161);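 note: 0% = growth of cultures given vehicle only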; conditions: S. cerevisiae sgs1 mgt1 strain, at 50.0 µM, stronger effect = higher value
In short: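 Mutant yeast exposed to compound; growth scored against vehicle-only wells.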

[4] = NCI Yeast Anticancer Drug Screen. Data for the cln2 rad14 strain (AID 165);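 note: 0% = growth equal to vehicle treated cultures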; conditions: S. cerevisiae cln2 rad14 strain, at 50.0 µM, stronger effect = higher value
In short: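 Each compound was tested on cln2 rad14 yeast. Inhibition of growth was calculated against vehicle-exposed controls.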

[5] = NCI Yeast Anticancer Drug Screen. Data for the bub3 strain (AID 167); conditions: S. cerevisiae bub3 mutant strain, at 50.0 µM, stronger effect = higher value
In short: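 Screening used yeast with an engineered genetic alteration affecting cell cycle control. Compound-exposed cultures were compared with vehicle cultures, and reduced growth was taken as inhibition.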

[6] = NCI Yeast Anticancer Drug Screen. Data for the mlh1 rad18 strain (AID 175); conditions: S. cerevisiae mlh1 rad18 strain growth inhibition; at 50.0 µM; stronger effect = higher value
In short: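 Vehicle-treated cultures served as the reference for growth inhibition in a yeast strain carrying DNA damage repair alterations exposed to each compound.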

SMILES | growth inhibition [1] | growth inhibition [2] | growth inhibition [3] | growth inhibition [4] | growth inhibition [5] | growth inhibition [6] [%]
Cc1ccc(N)c(S(=O)(=O)O)c1 | -4.85% | 4.35% | 0.75% | -53.9% | 8.85% | -13.2
C=C(C)[C@@H]1CC[C@]2(CO)CC[C@]3(C)[C@H](CC[C@@H]4[C@@]5(C)CC[C@H](O)C(C)(C)[C@@H]5CC[C@]43C)[C@@H]12 | 15.6% | -4.3% | -18.1% | 11.8% | -11.7% | 29.1
C1Cc2onc(-c3noc4c3CCC4)c2C1 | -11.2% | -16.8% | -15.2% | 22.6% | -14.2% | -14.6
COc1ccc(C(=O)/C(=N/Nc2ccccc2)c2ccc(OC)cc2)cc1 | -3.45% | -13.8% | -1.25% | 2% | 1.8% | 30.8
Cc1onc(-c2c(F)cccc2Cl)c1-c1ncc(-c2ccc(Br)cc2)o1 | -13.4% | -15.9% | -9.75% | 9.45% | -15.5% | 9.7
COC1OC(C(O)C(O)CO)C(O)C(O)C1O (centres undefined) | 14.3% | -5.7% | 11.8% | -55.7% | -3.65% | 11.7
COc1ccc2c(Cl)cc(NC(=O)Nc3c(C)cccc3C)nc2c1 | 5.8% | 1.15% | 13.9% | 6.65% | 21.1% | 7.2
NNc1ncnc2c1ncn2C1OC(CO)C(O)C1O (centres undefined) | -9.85% | -12.8% | 0.15% | -21.9% | 1.45% | -15.2
C1C[S+]2CC[S+]1CC2 | 3.5% | 28.9% | 24.3% | -5.95% | 19.2% | 28.2
O=C(O)c1c[nH]c2ccccc2c1=O | 4.95% | -8.15% | 5.7% | -21.5% | 1.65% | 1.65
CCOC(=O)N[C@H]1CCc2cc(OC)c(OC)c(OC)c2-c2ccc(SC)c(=O)cc21 | 33.5% | -16.5% | 16.2% | 5.1% | 1.35% | -1.55
CCCCn1cnc2c(=O)[nH]cnc21 | 3.2% | 2.25% | -5.15% | -14.8% | 8.95% | 2.3
Cc1ccc(NC(=S)N2CCOCC2)cc1C | 0.55% | -17.4% | 29.6% | 8.35% | 4.2% | -1.55
CCN(CC)CCN1CNC(=S)NC1 | 0.1% | -20.6% | 11.2% | -1.8% | -1.2% | -7.15
CC(CC(CCC(=O)O)(c1ccccc1)c1ccccc1)N(C)C (centres undefined) | 19.6% | -4.7% | 9.45% | -0.1% | 7.95% | 13.4
O=C1CSc2ccccc2N1 | -35% | -8.45% | 32% | -12.7% | 1.3% | 11.2
Cc1cc(=O)n(Nc2ccccc2)c(O)c1C#N | 3.45% | -19% | 0.3% | 2.65% | 5.6% | 3.15
O=C(OCc1ccccc1)n1nnc2ccccc21 | 27.8% | -4.05% | 8.55% | -17.2% | 19.2% | 2.45
CCOC(=O)CNC(=O)Sc1ccc(C(C)(C)C)cc1 | 88.2% (active) | 88.2% (active) | 84.2% (active) | 70.2% (active) | 76.7% (active) | 61.8
